Records with an inconclusive call do not appear. The source made the active and inactive calls. Unless noted, calls follow the shape of the dose curve; as a rule, active = well fitted curve in the direction sought with a large enough effect in the repeat runs; inconclusive = weak or mixed curves; inactive = no such curve, though single readings can be large; an effect the other way counts as inactive or inconclusive.
Assays:
[1] = qHTS assay to identify small molecule antagonists of the androgen receptor (AR) signaling pathway using the MDA cell line in the presence of 0.5 nM R1881 - cell viability counter screen (AID 1259242); also: nearly all actives have a fitted effect of over 45% in size
Outline: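 Viability of MDA-kb2 cells was multiplexed with the luciferase AR readout; after 16 hr with compounds and R1881 at 0.5 nM final, CellTiter-Fluor fluorescence was recorded.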

[2] = molecular target: Estrogen receptor (Homo sapiens) (UniProt P03372); test: qHTS assay to identify small molecule antagonists of the estrogen receptor alpha (ER-alpha) signaling pathway using the BG1 cell line in the presence of 0.1 nM 17-beta-estradiol (AID 1259244); also: nearly all actives have a fitted effect of over 50% in size
Estrogen receptor (Homo sapiens), sequence (P03372 whole entry, looked up): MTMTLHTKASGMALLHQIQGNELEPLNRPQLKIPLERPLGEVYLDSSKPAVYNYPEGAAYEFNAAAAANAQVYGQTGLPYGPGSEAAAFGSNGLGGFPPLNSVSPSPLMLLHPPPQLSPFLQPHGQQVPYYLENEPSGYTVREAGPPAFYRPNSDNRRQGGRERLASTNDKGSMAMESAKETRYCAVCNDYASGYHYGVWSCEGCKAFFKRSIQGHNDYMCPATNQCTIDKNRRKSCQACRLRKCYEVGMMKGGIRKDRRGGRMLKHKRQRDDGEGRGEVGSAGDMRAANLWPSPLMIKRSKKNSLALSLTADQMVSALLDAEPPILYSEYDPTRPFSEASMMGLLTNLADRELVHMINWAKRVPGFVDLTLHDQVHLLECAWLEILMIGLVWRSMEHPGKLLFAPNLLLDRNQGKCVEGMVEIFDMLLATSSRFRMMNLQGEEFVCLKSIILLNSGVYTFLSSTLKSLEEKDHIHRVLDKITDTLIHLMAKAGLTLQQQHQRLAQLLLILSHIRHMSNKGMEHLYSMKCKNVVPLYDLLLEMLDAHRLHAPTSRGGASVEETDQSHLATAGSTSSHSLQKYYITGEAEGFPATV
Outline: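 Estradiol at 0.1 nM (final) stimulates the endogenous ER-alpha of VM7Luc4E2 cells carrying an ERE-driven luciferase; compounds are co-incubated 22 h at 37C and luciferase output quantified by luminescence.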

[3] = qHTS assay to identify small molecule phospholipidosis (PLD) inducers (AID 1259344; active = well fitted curve in the direction sought with a large enough effect; an effect the other way counts as inactive or inconclusive)
Outline: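 HepG2 cells, 900/well, treated with compound plus LipidTOX Red for 24 h at 37 C; amiodarone positive and DMSO negative controls. Fixed with paraformaldehyde/Hoechst, then high-content imaging scored LipidTOX pit count and integrated intensity per well and per cell.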

[4] = qHTS assay to identify small molecule HDAC inhibitors - cell viability counter screen (AID 1259365); also: series mostly up to about 92 µM; nearly all actives have a fitted effect of over 50% in size
Outline: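 To flag cytotoxic hits, 1,500 wild-type HCT-116 cells per well, plated the day before, receive test compounds for 2hr at 37 C before CellTiter-Glo reagent and a luminescence read.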

[5] = qHTS assay to identify small molecule agonists of the sonic hedgehog signaling (Shh) pathway - cell viability counter screen (AID 1259366); also: nearly all actives have a fitted effect of over 50% in size
Outline: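 Fluorescence from CellTiter-Fluor reports live cells in this counter screen. NIH/3T3-derived Gli1-Luc reporter cells receive test compounds for 24hr at 37C; reagent goes in at 23hr.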

[6] = qHTS assay to identify small molecule antagonists of the sonic hedgehog signaling (Shh) pathway - cell viability counter screen (AID 1259367); also: nearly all actives have a fitted effect of over 55% in size
Outline: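 NIH/3T3-derived Gli1-Luc reporter cells, 2,000/well, plated 4 hr before compound addition, then stimulated with conditioned medium for 24 hr at 37C. Viability measured in the same wells by CellTiter-Fluor fluorescence, reagent added at 23 hr for 1 hr.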

[7] = qHTS assay to identify small molecule agonists of the sonic hedgehog signaling (Shh) pathway (AID 1259368; calls by dose curve;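 also: NIH/3T3-derived 3T3Gli1-Luc cells carrying a stable Gli1-driven firefly luciferase reporter; series mostly up to about 92 µM; nearly all actives have a fitted effect of over 15% in size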)
Outline: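 A Gli1 transcriptional response element controlled firefly luciferase in 3T3Gli1-Luc cells. Compounds and a positive control were added 4 hr after plating, and cells were incubated a further 24 hr at 37 C before luminescence detection.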

[8] = qHTS assay to identify small molecule antagonists of the sonic hedgehog signaling (Shh) pathway (AID 1259369; calls by dose curve; also: nearly all actives have a fitted effect of over 45% in size)
Outline: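 For antagonist detection, the reporter line received test compounds together with conditioned medium, incubated 24hr at 37 C, 5% CO2, then luminescence was recorded following 30min room-temperature luciferase reagent incubation.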

[9] = qHTS assay to identify small molecule HDAC inhibitors (AID 1259364);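 also: wild-type HCT-116 cells with endogenous class I/II HDAC activity; top concentration of the series differs between compounds; nearly all actives have a fitted effect of over 45% in size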
Outline: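 Read-out: luminescence of HDAC-Glo I/II reagent, 30 min RT, reflecting class I/II deacetylase activity in whole HCT-116 cells pre-exposed 2 h to DMSO-dissolved compounds.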
% is scaled to controls: 0 for no effect and ±100 for the full control effect.

O=C(NCCc1c[nH]c2ccccc12)c1cccnc1
inactive: outcome [1] | Potency [2] | outcome [3] | outcome [4] | Potency [5] | Potency [6] | outcome [7] | Potency [8]

CN1CCN(CC(=O)N2c3ccccc3C(=O)Nc3cccnc32)CC1
inactive: viability change, negative = cytotoxic [1] 1.29% [at 8.39 µM] | activity change, negative = inhibition [2] 8.49% [at 8.39 µM] | outcome [3] | activity change, negative = inhibition [9] 0.529% [at 8.39 µM] | activity change, negative = cytotoxicity [4] 3.63% [at 8.39 µM] | viability change, negative = cytotoxic [5] 1.72% [at 8.39 µM] | viability change, negative = cytotoxic [6] 0.196% [at 8.39 µM] | activity change [7] 0.176% [at 8.39 µM] | activity change, negative = inhibition [8] 12.8% [at 8.39 µM]

COC(=O)c1ccccc1C(=O)c1ccc(OCCN2CCCCC2)cc1
inactive: outcome [1] | Potency [2] | outcome [3] | Potency [9] | outcome [4] | Potency [5] | Potency [6] | outcome [7] | Potency [8]

CCN1CCc2nc(N)oc2CC1
inactive: outcome [1] | Potency [2] | outcome [3] | Potency [9] | outcome [4] | Potency [5] | Potency [6] | outcome [7] | Potency [8]

CCCCOCCOC(=O)COc1nc(Cl)c(Cl)cc1Cl
inactive: outcome [1] | Potency [2] | Potency [9] | outcome [4] | Potency [5] | Potency [6] | outcome [7] | Potency [8]

CC(=O)Nc1ccc(S(=O)(=O)Nc2ccc([N+](=O)[O-])cc2)cc1
inactive: outcome [1] | Potency [2] | outcome [3] | Potency [9] | outcome [4] | outcome [7]

CO[C@@H]1[C@@H](OC(N)=O)[C@@H](O)[C@H](Oc2ccc3c(O)c(NC(=O)c4ccc(O)c(CC=C(C)C)c4)c(=O)oc3c2C)OC1(C)C
inactive: outcome [1] | Potency [2] | outcome [3] | Potency [9] | outcome [4] | Potency [5] | Potency [6] | outcome [7] | Potency [8]

CC(C)NCC(O)COc1ccc(COCCOC(C)C)cc1 (stereo unspecified)
inactive: outcome [1] | Potency [2] | outcome [3] | Potency [9] | outcome [4] | Potency [5] | Potency [6] | outcome [7] | Potency [8]

CNS(=O)(=O)CCc1ccc2[nH]cc(C3CCN(C)CC3)c2c1
inactive: outcome [1] | Potency [2] | outcome [3] | Potency [9] | outcome [4] | Potency [5] | Potency [6] | outcome [7] | Potency [8]

CC(=O)OC(C)OC(=O)C(C)c1ccc(-c2ccccc2)c(F)c1 (stereo unspecified)
inactive: outcome [1] | Potency [2] | outcome [3] | Potency [9] | outcome [4] | Potency [5] | Potency [6] | outcome [7] | Potency [8]

Cc1ccsc1/C=C/C1=NCCCN1C
inactive: outcome [1] | Potency [2] | outcome [3] | Potency [9] | outcome [4] | Potency [5] | Potency [6] | outcome [7] | Potency [8]

O=C(CCN1CCN(CCO)CC1)N1c2ccccc2Sc2ccc(C(F)(F)F)cc21
inactive: outcome [1] | Potency [2] | outcome [3] | Potency [9] | outcome [4] | Potency [5] | Potency [8]

CCOc1cc(NC(C)=O)ccc1C(=O)OC
inactive: outcome [1] | Potency [2] | outcome [3] | Potency [9] | outcome [4] | Potency [5] | Potency [6] | Potency [8]

O=C(OCc1ccccc1)C(=O)OCc1ccccc1
inactive: outcome [1] | Potency [2] | Potency [9] | outcome [4] | Potency [5] | Potency [6] | outcome [7] | Potency [8]

O=C(CS(=O)Cc1ccco1)NC/C=C\COc1cc(CN2CCCCC2)ccn1 (stereo unspecified)
inactive: outcome [1] | Potency [2] | outcome [3] | Potency [9] | outcome [4] | Potency [5] | Potency [6] | outcome [7] | Potency [8]

COC(=O)[C@@H]1[C@H]2C[C@H]3c4[nH]c5ccccc5c4CCN3C[C@@H]2CC[C@@H]1O
inactive: outcome [1] | Potency [2] | outcome [3] | Potency [9] | outcome [4] | Potency [5] | Potency [6] | outcome [7] | Potency [8]

CC(=O)NCCCCCC(=O)O
inactive: outcome [1] | Potency [2] | outcome [3] | Potency [9] | outcome [4] | Potency [5] | Potency [6] | outcome [7] | Potency [8]

O=C1c2cccc3c2[C@H](CCC3)CN1[C@@H]1CN2CCC1CC2
inactive: outcome [1] | Potency [2] | outcome [3] | Potency [9] | outcome [4] | Potency [6] | outcome [7]

CCCN1C[C@H](CSC)C[C@@H]2c3cccc4[nH]cc(c34)C[C@H]21
inactive: outcome [1] | Potency [2] | outcome [3] | outcome [4] | Potency [5] | Potency [6] | outcome [7] | Potency [8]

O=C(CCNNC(=O)c1ccncc1)NCc1ccccc1
inactive: outcome [1] | Potency [2] | outcome [3] | Potency [9] | outcome [4] | Potency [5] | Potency [6] | outcome [7] | Potency [8]

CC1(C)S[C@@H]2[C@H](N=CN3CCCCCC3)C(=O)N2[C@H]1C(=O)O
inactive: outcome [1] | Potency [2] | outcome [3] | Potency [9] | outcome [4] | Potency [5] | Potency [6] | outcome [7] | Potency [8]

O=C1c2ccccc2C(=O)N1CCl
inactive: outcome [1] | Potency [2] | Potency [9] | outcome [4] | Potency [5] | Potency [6] | outcome [7]

COCCOC(=O)C1=C(C)NC(C)=C(C(=O)OC(C)C)C1c1cccc([N+](=O)[O-])c1 (stereo unspecified)
inactive: outcome [1] | Potency [2] | outcome [3] | Potency [9] | outcome [4] | Potency [5] | Potency [6] | outcome [7] | Potency [8]

CC(N)C(=O)OC(C)(C)Cc1ccc(Cl)cc1 (stereo unspecified)
inactive: outcome [1] | Potency [2] | Potency [9] | outcome [4] | Potency [5] | Potency [6] | outcome [7] | Potency [8]

From PubChem BioAssay (Tox21)
